This passage reports fold change permeability results from PubChem BioAssay.

Values without a mark were called inactive. Calls of active or inactive are those of the source. Rule as the data show it: active = fold change permeability below about 0.7 or above about 1.3; inactive = in between.

This assay in a line: compounds altering in vitro BBB leakiness – cell-based, FITC-avidin fluorescence, HTS, primary screen (AID 1963498). Also: test concentration not given here. To be noted: brain endothelial barrier, actives lie on both sides.
With `C[N+](C)(C)CCCCCC[N+](C)(C)C`, the fold change permeability was 1.

With `Cc1ncc(-c2c[nH]c3ccccc23)o1`, the fold change permeability is 1.2.

For `CN1CCN(C2=Nc3cc(Cl)ccc3Nc3ccccc32)CC1`, the fold change permeability is 1.2.

In the case of `NCCCCN`, the fold change permeability was 0.9.

For `O=CN(O)CCCP(=O)(O)O`, the fold change permeability is 2.2 (active).

For the molecule `CC(C)C[C@H](NC(=O)[C@H]1O[C@@H]1C(=O)O)C(=O)NCCCCN=C(N)N`, the fold change permeability is 1.3 (active).

As for `CN1CCC(=C2c3ccccc3C=Cc3ccccc32)CC1`, the fold change permeability is 1.1.

As for `CC(C)(Oc1ccc(CCNC(=O)c2ccc(Cl)cc2)cc1)C(=O)O`, the fold change permeability is 0.9.

In the case of `CCN(CC)Cc1ccc(C(=O)N(CCc2ccccc2OC)[C@@H]2CCNC2)cc1`, the fold change permeability was 0.9.

On to `COc1cc(C(O)C(=O)O)ccc1O` (stereo not given), for which the fold change permeability is 1.

In the case of `Cc1[nH]c(=O)c(C#N)cc1-c1ccc2nccn2c1`, the fold change permeability is 0.8.

As to `COc1ccc(CCn2nnnc2C2(c3ccc(C)cc3)CC2)cc1`, the fold change permeability is 1.6 (active).

Regarding `O=C1c2ccccc2C(=O)c2c(NCCc3ccc(O)cc3)ccc(NCCc3ccc(O)cc3)c21`, the fold change permeability was 1.1.

For `Nc1ncnc2c1ncn2[C@@H]1O[C@H](CO)[C@@H](O)[C@H]1O`, the fold change permeability was 1.

In the case of `O=C1c2ccccc2-c2n[nH]c3cccc1c23`, the fold change permeability is 1.5 (active).

As to `Clc1ccc(N2CCN(Cc3cc4ccccn4n3)CC2)cc1`, the fold change permeability is 1.3 (active).

Regarding `OC[C@H]1O[C@H]([S-])[C@H](O)[C@@H](O)[C@@H]1O.[Au+]`, the fold change permeability was 1.5 (active).

For the molecule `O=C(S)S`, the fold change permeability was 1.4 (active).

Regarding `COC(=O)Nc1nc2ccc(C(=O)c3cccs3)cc2[nH]1`, the fold change permeability is 1.4 (active).

Turning to `O=c1c(-c2ccc(O)cc2)coc2cc(O)cc(O)c12`, the fold change permeability is 0.8.

As for `N[C@@H](CC(=O)N1CCN(C(c2ccc(F)cc2)c2ccc(F)cc2)CC1)C(=O)N1Cc2ccccc2C1`, the fold change permeability was 1.1.

Turning to `Cc1ccccc1N1C(=O)c2cc(S(N)(=O)=O)c(Cl)cc2NC1C` (stereo not given), the fold change permeability is 0.8.

With `Nc1ncnc2c1c(-c1ccc(Oc3ccccc3)cc1)cn2C1CCCC1`, the fold change permeability was 1.6 (active).

As for `CC(N=C(NC#N)Nc1ccncc1)C(C)(C)C` (stereo not given), the fold change permeability was 0.9.

As for `COc1ccc(CCN(C)CCc2ccc(OC)c(OC)c2)cc1OC`, the fold change permeability is 2 (active).

For the molecule `CN1C(=O)c2sccc2N(C)c2nc(Nc3ccc(S(N)(=O)=O)cc3)ncc21`, the fold change permeability is 1.8 (active).

For the molecule `COc1cc2nc(N3CCCC3)nc(NCCCCCN3CCCC3)c2cc1OC`, the fold change permeability was 1.2.

On to `Clc1cccc(Cl)c1CSc1nnc(-c2cnccn2)s1`, for which the fold change permeability was 1.2.

As for `O=C1NCN(c2ccccc2)C12CCN(CCCC(c1ccc(F)cc1)c1ccc(F)cc1)CC2`, the fold change permeability was 1.2.

Consider `Oc1ccc2ccccc2c1SSc1c(O)ccc2ccccc12`, for which the fold change permeability was 1.6 (active).

For the molecule `CC(=O)SCC[N+](C)(C)C`, the fold change permeability is 0.8.

`C[C@H](Cc1ccccc1)Nc1ncnc2c1ncn2[C@@H]1O[C@H](CO)[C@H](O)C1O` (stereo not given in full): the fold change permeability is 1.3 (active).

As for `c1ccc([C@H]2CN3CCSC3=N2)cc1`, the fold change permeability is 1.5 (active).

As to `Cn1c(=O)c2[nH]c(-c3ccccc3)nc2n(C)c1=O`, the fold change permeability was 1.1.

Turning to `CC(C)C(=O)c1c(C(C)C)nn2ccccc12`, the fold change permeability is 1.3 (active).

Consider `CCCCNc1ccc(C(=O)OCCN(C)C)cc1`, for which the fold change permeability was 1.8 (active).

As for `CC(CN(C)C)CN1c2ccccc2CCc2ccccc21` (stereo not given), the fold change permeability was 1.4 (active).

Regarding `CCCNC(=O)Nc1ccc(Oc2ncnc3cc(OC)c(OC)cc23)cc1Cl`, the fold change permeability was 1.1.

For `Cc1cc(C(=O)Cn2cc(C#N)ccc2=O)c(C)n1Cc1ccccc1`, the fold change permeability was 1.7 (active).

`CC(=O)OCC(=O)[C@@]1(O)CC[C@H]2[C@@H]3CCC4=CC(=O)CC[C@]4(C)[C@H]3C(=O)C[C@@]21C`: the fold change permeability is 0.9.
